In PubChem BioAssay (NCATS):
Measured potencies and affinities stand elsewhere. Values without a mark were called inactive. Activity calls are given as the source filed them. The rule behind the calls is not given here.

How the values were obtained:
[1] = Ebola virus entry assay, green fluorescence channel
[2] = Ebola virus entry assay, green channel fluorescence
Throughout, for efficacy: 0% is about no effect.

In the case of `Cc1ccc(C(=O)C(C)CN2CCCCC2)cc1` (stereo not given), the efficacy [1] was -18.5% and the outcome [2] was “inactive”.
In the case of `COc1cc(/C=C/C(N)=O)cc(OC)c1OC`, the efficacy [1] was -22.5% and the outcome [2] was “inactive”.
For `O=C(O)CNC(=O)c1ccccc1`, the efficacy [1] was -32.2% and the outcome [2] was “inactive”.
With `CC(C)(Oc1ccc(Cl)cc1)C(=O)O` the efficacy [1] was -14.9% and the outcome [2] was “inactive”.
With `NCCNCCNCCN` the efficacy [1] was 15% and the outcome [2] was “inactive”.
In the case of `Cc1ccc(C(=O)C(=O)O)cc1C`, the efficacy [1] was -11.1% and the outcome [2] was “inactive”.
For `CC(C)Cc1ccc(C(C)C(=O)O)cc1` (stereo not given), the efficacy [1] was 17.8% and the outcome [2] was “inactive”.
With `COc1cc(C(=O)N2CCOCC2)cc(OC)c1OC` the efficacy [1] was -19.5% and the outcome [2] was “inactive”.
In the case of `CCN(CC)CCNC(=O)COc1ccc(OC)cc1`, the efficacy [1] was 11.4% and the outcome [2] was “inactive”.
With `O=C(Cn1ccnc1[N+](=O)[O-])NCc1ccccc1` the efficacy [1] was -10.1% and the outcome [2] was “inactive”.
In the case of `CC(C)(Sc1cc(C(C)(C)C)c(O)c(C(C)(C)C)c1)Sc1cc(C(C)(C)C)c(O)c(C(C)(C)C)c1`, the efficacy [1] was -17.7% and the outcome [2] was “inactive”.
With `CC(C)=CCC1C(=O)N(c2ccccc2)N(c2ccccc2)C1=O` the efficacy [1] was -18% and the outcome [2] was “inactive”.
With `CCCc1nn(C)c2c(=O)[nH]c(-c3cc(S(=O)(=O)N4CCN(C)CC4)ccc3OCC)nc12` the efficacy [1] was 14.7% and the outcome [2] was “inactive”.
For `O=c1[nH]c(=O)n([C@H]2C[C@H](O)[C@@H](CO)O2)cc1I`, the efficacy [1] was -7.83% and the outcome [2] was “inactive”.
For `CCn1cc(C(=O)O)c(=O)c2cnc(N3CCNCC3)nc21`, the efficacy [1] was -36.7% and the outcome [2] was “inactive”.
In the case of `CCOC(=O)Oc1ccc(CCNC(=O)[C@H](CCSC)NC(C)=O)cc1OC(=O)OCC`, the efficacy [1] was -12.4% and the outcome [2] was “inactive”.
With `CC(C)c1c(CN(C)C(C)Cc2ccccc2)n(C)n(-c2ccccc2)c1=O` (stereo not given) the efficacy [1] was -15% and the outcome [2] was “inactive”.
For `NC(N)=NCCN1CCCCCCC1`, the efficacy [1] was -19.4% and the outcome [2] was “inactive”.
With `CC(=O)NS(=O)(=O)c1ccc(N)cc1` the efficacy [1] was 10.9% and the outcome [2] was “inactive”.
With `O=C(O)Cc1sc(-c2ccccc2)nc1-c1ccc(Cl)cc1` the efficacy [1] was -17.4% and the outcome [2] was “inactive”.
